Screen size: about 190,000 compounds; about 1,300 (0.68%) were called active. Shown is part of a subset that was picked to be rich in actives. A number with no mark means an inactive call. No stated cut-off is given here; in the data, active means inhibition above about 50%; inactive means the rest.

One may read the inhibition as the drop in the measured response relative to a control, in per cent.

For this assay, the target named is Mannose-6-phosphate isomerase (Homo sapiens) (UniProt P34949). The assay can be described thus: human PMI inhibitors, high substrate, primary screen, biochemical, fluorescence intensity, high mannose 6-phosphate (AID 1220). The settings on record: recombinant PMI enzyme, coupled fluorescence intensity; at 20 µM; stronger effect = higher value.
Mannose-6-phosphate isomerase (Homo sapiens), sequence (P34949 whole entry, looked up): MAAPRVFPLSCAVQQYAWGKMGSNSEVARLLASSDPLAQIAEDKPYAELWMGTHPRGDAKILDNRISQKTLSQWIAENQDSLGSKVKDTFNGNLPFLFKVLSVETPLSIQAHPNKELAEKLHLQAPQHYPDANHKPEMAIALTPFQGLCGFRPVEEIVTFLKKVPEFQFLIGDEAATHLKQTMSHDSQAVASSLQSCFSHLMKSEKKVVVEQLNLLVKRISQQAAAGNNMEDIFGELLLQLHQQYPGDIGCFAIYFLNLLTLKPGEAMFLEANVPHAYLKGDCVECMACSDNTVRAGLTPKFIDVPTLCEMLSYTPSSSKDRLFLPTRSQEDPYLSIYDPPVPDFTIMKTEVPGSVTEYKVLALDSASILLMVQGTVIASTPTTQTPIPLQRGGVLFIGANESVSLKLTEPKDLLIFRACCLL
`O=c1cc(O)c2sc(Nc3ccc(F)c(Cl)c3)nc2[nH]1`: the inhibition was 57.5% (active). For `CCCc1nc2c(=O)[nH]c3ccccc3c2o1`, the inhibition was -0.9%.

In the case of `CCCNC(=O)Cc1c(O)c2ccccc2[nH]c1=O`, the inhibition was 6.5%. As to `CC(/C=N/Nc1nc(C)cc(=O)[nH]1)=C\c1ccccc1`, the inhibition is -78.9%. In the case of `Cc1cccc(C(=O)NC(NCCc2ccccc2)C(Cl)(Cl)Cl)c1` (stereo not given) it was 1.5%; in that of `O=C1c2ccccc2-c2onc3c(Oc4ccccc4)cc(O)c1c23`, -4.7%. In the case of `CCN1C(=O)/C(=C/c2ccc(C)o2)N(C)C1=S` it was 28%. As to `CCOC(=O)c1ccc(NC(=O)C(C)N2C(=O)c3ccccc3C2=O)cc1` (stereo not given), the inhibition is 5%. Turning to `Cc1cc(C)c(S(=O)(=O)Nc2cc(SCC(=O)O)c(O)c3ccccc23)cc1C`, the inhibition is 21.6%. In the case of `Clc1ccccc1-c1ccc(/C=N/n2cnnc2)o1` it was 6.7%; in that of `Cc1ccc2cccc(N=Cc3c(C)[nH]n(-c4ccccc4)c3=O)c2n1`, -9.8%; in that of `COc1ccc2c(c1)CC/C(=C/c1ccco1)C2=O`, 57.4% (active). The result for `Cn1nnc2cc(C(=O)N3CCCCCC3)ccc21` reads 0.1%. Consider `CC(=O)Nc1ccc(NC2=C(Cl)C(=O)c3ccccc3C2=O)cc1`, for which the inhibition was 57.8% (active). The result for `CC(=O)Nc1nonc1NC(C)=O` reads 10.7%; that for `O=C(c1ccc(-c2ccccc2)cc1)N1CCC(C(=O)N2CCCC2)CC1`, 5.4%; that for `CCOc1cc(NC(=S)NCC2CCCO2)c(OCC)cc1NC(=O)CC` (stereo not given), 6.9%. For the compound `COc1ccc(/C=C(\C#N)c2nc3ccc(C)cc3[nH]2)cc1Oc1ccc(C(F)(F)F)cc1[N+](=O)[O-]`, the inhibition is 1.7%. In the case of `O=[N+]([O-])c1ccc(OCCN2CCNCC2)cc1` it was -5.8%; in that of `COc1ccc(C(CNC(=O)CCOc2ccccc2)N(C)C)cc1` (stereo not given), -3.8%; in that of `NC(=O)c1ccccc1NC(=O)Nc1cccc2ccccc12`, 19%. The result for `COC1=C(Nc2ccc(C)cc2)C(=O)c2ccccc2C1=O` reads -3.1%; that for `c1ccc(-n2cnc3ccccc32)cc1`, -1.2%; that for `CN1CCOc2cc(S(=O)(=O)Nc3ccc(F)cc3)ccc21`, 0.5%.

On to `Nc1ccc(N2CCOCC2)c2nonc12`, for which the inhibition was 57% (active). In the case of `CCOC(=O)C1=C2c3ccc4ccccc4c3CC(C)(C)N2C(=O)C1=O` it was 27.6%; in that of `CCCCNC(=O)c1ccc(N2CCC3(CC2)OCCO3)c([N+](=O)[O-])c1`, 2.4%. `O=C1C=C(Nc2ccc(O)cc2)CC(c2ccco2)C1` (stereo not given): the inhibition is 60.2% (active). The result for `Nn1c(SCC(=O)NCc2ccccc2)nncc1=O` reads 11.9%; that for `CN(C)C=Nc1ncc2c3ccccc3n(CCN(C)C)c2c1C#N`, 17.9%. The result for `O=C(/C=C/c1ccccc1Cl)NCc1ccccc1` reads 7.8%. In the case of `Cc1cccc(N2CCN(C(=S)Nc3ccc4nc(N5CCN(C)CC5)cc(C)c4c3)CC2C)c1` (stereo not given) it was 17.5%. Turning to `c1csc(C2Nc3cccc4cccc(c34)N2)c1`, the inhibition was 11.7%. `O=C(O)C1=C[C@@H](c2ccc(Br)cc2)C[C@@H](OCc2ccc(CO)cc2)O1`: the inhibition was -16.7%.

Regarding `O=C1S/C(=C\c2ccc(N3CCOCC3)o2)C(=O)N1c1ccccc1`, the inhibition is 53.8% (active). In the case of `O=C(O)COc1ccc(/C=N/n2cnc3scc(-c4cccs4)c3c2=O)cc1` it was -8.8%; in that of `O=C(Cn1cnc2ccccc2c1=O)NCCC(=O)Nc1ccc2c(c1)OCCO2`, -6.6%.

In the case of `COc1ccc(OC)c(S(=O)(=O)Nc2ccccc2C)c1`, the inhibition was 10.8%.

On to `CCCc1nc2c(sc3nc4c(cc32)COC(C)(C)C4)c(=O)n1CCN(C)C`, for which the inhibition is 50.8% (active).

As to `CCCn1nc(C(=O)NCc2ccccn2)c2ccccc2c1=O`, the inhibition was -1.4%. In the case of `COc1ccc([N+](=O)[O-])cc1NC(=O)Nc1cccc(Cl)c1`, the inhibition was -1.5%. The result for `Cc1ccc(O)c(CNc2cccc3cccnc23)c1` reads 63.8% (active). The result for `CCOc1cc(NC(=S)NCCOC)c(OCC)cc1NC(=O)c1ccco1` reads 22.6%. In the case of `Cc1ccccc1N1CC(=O)N(c2ccccc2C)CC1=O` it was -4.3%; in that of `CCOC(=O)c1c(C)oc2c1c(C(c1cccnc1)N1CCOCC1)c(O)c1ccccc12` (stereo not given), 58% (active). As to `O=C(c1ccccc1)N1CCOC12CCN(c1ncc(C(F)(F)F)cc1Cl)CC2`, the inhibition is 2.1%. The result for `Cc1cc(C)cc(N2C(=O)CN(Cc3sccc3C)C2=S)c1` reads 0.5%. Take `Cc1ccc(OCC(=O)c2ccc(Cl)s2)c([N+](=O)[O-])n1`: the inhibition was 55.6% (active). In the case of `COc1ccc(N2C(=O)C(Cl)=C(N(CCO)Cc3ccccc3)C2=O)cc1` it was 3.2%. The result for `C=CCNC(=S)NNC(=O)c1cccn(Cc2ccc(Cl)cc2Cl)c1=O` reads -10.6%. The result for `COC(=O)c1ccccc1NC(=O)COc1ccccc1[N+](=O)[O-]` reads -1.9%; that for `N#CCC1c2ccccc2CCN1C(=O)Nc1cccc(Cl)c1` (stereo not given), 15.2%; that for `CCOC(=O)c1ccccc1NC1OC(=O)c2ccccc21` (stereo not given), 6.8%.

With `S=C(Nc1ccc(Cl)cc1)Nc1ccc2cn[nH]c2c1`, the inhibition was 56.6% (active).

In the case of `COCCNC(=O)Cn1c(=O)n(CCCCCC(=O)NCc2ccc3c(c2)OCO3)c(=O)c2sccc21`, the inhibition is -13.4%. Turning to `CCN(CC)c1ccc(/C=N/N2C(=O)c3ccccc3C2=O)c(O)c1`, the inhibition was -18.7%. The result for `Cc1cccc(C)c1NC(=S)/C(=C(\[O-])c1cccs1)[n+]1ccccc1` reads 5.5%.

As to `CN1C(=O)c2cccc3c(S(=O)(=O)NCc4ccco4)ccc1c23`, the inhibition is 1.8%. Take `O=C(O)CCCNc1cc(N2CCC3(CC2)OCCO3)c2noc3c2c1C(=O)c1ccccc1-3`: the inhibition was 54.1% (active). In the case of `CC(=O)Nc1cc(C(C)C)c(O)c(C(C)C)c1`, the inhibition was 6.7%.

These data come from PubChem BioAssay AID1220 (Sanford-Burnham Center for Chemical Genomics, 2008).
